According to PubChem BioAssay AID463173 (ICCB-Longwood Screening Facility, Harvard Medical School, 2010):
About 4,300 (8.3%) of roughly 52,000 compounds were called active. For the sample, actives were picked, then their nearest neighbours and some compounds at random. Values without a mark were called inactive. Cut-off read from the data, not from the text of the source: active = survival mostly below about 52% (no sharp cut-off); inactive = mostly above about 56%.

What follows are compounds tested on DeltatarO mutant (assay: growth inhibition of S. aureus wild type versus tarO mutant, primary screen, teichoic acid synthesis inhibitors, RN4220, OD600 (AID 463173)). Conditions: OD600, 18 h, active compounds read low, screened at 18.75 µg/mL (by protocol).

SMILES	survival
CCOC(=O)Cn1c(=O)n(CC2CCCO2)c2nc(-c3ccc(C(C)C)cc3)nc(C(N)=O)c21 (stereo not drawn)	6% (active)
COc1ccccc1NC(=O)c1cc(S(=O)(=O)N2CCc3ccccc32)ccc1F	81%
Cc1nc2c(C(=O)NCc3ccccc3Cl)c[nH]n2c(=O)c1Cc1cccc(Cl)c1	-16% (active)
CCOC(=O)CSc1nc2sc3c(c2c(=O)n1-c1ccccc1)CCC(C(C)(C)C)C3 (stereo not drawn)	58%
CC(Oc1ccccc1)C(=O)Nc1ccc(OCc2cc(=O)n3ccsc3n2)cc1 (stereo not drawn)	76%
COc1ccc(-n2cc(C(=O)OCc3ccc(F)c(F)c3)c3ccccc3c2=O)cc1	98%
CCOC(=O)N1CCN(C(=O)CN(c2cccc(Cl)c2C)S(=O)(=O)c2ccc(C)cc2)CC1	119%
Cc1cccc(NC(=O)c2cc3c(=O)n4cccc(C)c4nc3s2)c1C	65%
CCn1c(=O)cc(SCC(=O)NCc2ccc(C)cc2)c2ccccc21	84%
Cc1cccc(NC(=O)CSc2nc3c([nH]c4ccccc43)c(=O)n2C)c1C	80%
Cc1csc(-c2cc3ccccc3oc2=O)n1	85%
COc1cc(C(CC(=O)NCCC(C)C)N2Cc3ccccc3C2=O)cc(OC)c1OC (stereo not drawn)	94%
O=C(COc1ccc(S(=O)(=O)NC2CCCCC2)cc1)Nc1ccc(C(F)(F)F)cc1	64%
Cc1ccc(C(C)C)c(OCCSc2nc3ccccc3n2CC(O)CO)c1 (stereo not drawn)	48%
CCCOC(=O)c1c(NC(=O)C2c3ccccc3Oc3ccccc32)sc2c1CCCC2	77%
CNC(=O)COc1ccc(NC(=O)CCn2nc(-c3ccc(C)cc3)c3ccccc3c2=O)cc1	73%
Cc1cccc(N(C)C(=O)Cc2c(C(=O)O)[nH]c3ccccc23)c1	134%
CCCCc1ccc(C(=O)Nc2ccc3nc(N(CC)CC)cc(C)c3c2)cc1	109%
COC(=O)CCNC(=O)NC(CCC(C)C)c1c(-n2cccc2)sc2c1CCN(C)C2 (stereo not drawn)	75%
COc1ccc(Nc2cc(C)c3cc(NC(=O)COc4cccc(C)c4)ccc3n2)cc1	102%
CCOc1ccccc1NC(=O)c1cccc2c1C(=O)N(C1CCCCC1)C2	92%

SMILES	survival
CCOC(=O)c1c(C)[nH]c(CCC(=O)NCc2ccccc2C)c1C	80%
CCc1ccc(C2=NN(CCC(=O)NCCc3ccc(Cl)cc3)C(=O)CC2)cc1	128%
Cc1ccc2c(c1)N(C(=O)N1CCC(C(=O)NCc3cccs3)CC1)CC(C)O2 (stereo not drawn)	91%
O=C(O)CCOc1ccc2c(c1)OCCO2	82%
CCCCNC(=O)CSc1c2c(nc3ccc(Cl)cc13)CCCC2	38% (active)
COc1cc(OC)c(NC(=O)c2cnn(-c3ccccc3)c2-n2cccc2)cc1Cl	84%
Cc1nn(C)c2c1c(-c1ccccc1)cc(=O)n2Cc1ccccc1Cl	88%
CCCCN(CC)CCNC(=O)Cn1c(=O)c2cccn2c2cccnc21	80%
Cc1ccc(NC(=O)c2cnc(SCC(=O)N3CCCc4ccccc43)n(C)c2=O)cc1C	85%
CCOc1ccc(-n2c(=O)c3c(C)c(C)sc3n(CC(=O)Nc3ccc(CC)cc3)c2=O)cc1	46% (active)
O=C1C(=Cc2ccc3c(c2)OCO3)C(=O)c2ccccc21	64%
CCOC(=O)c1cc2c(=O)n3ccccc3nc2n(Cc2ccco2)c1=NC(=O)c1cc(C)cc(C)c1	29% (active)
CC(C)NC(=O)C1CCN(S(C)(=O)=O)CC1	93%
COc1ccc(S(=O)(=O)N(CCc2ccccc2)CC(N)=O)cc1	88%
Cc1ccc2c(=O)cc(C(=O)Nc3sc4c(c3C(=O)NCC3CCCO3)CCCC4)oc2c1 (stereo not drawn)	71%
Cn1c(C(=O)NCc2ccc(F)cc2)cc2cc(S(=O)(=O)N3CCCCC3)ccc21	126%
Cc1ccccc1Nc1c(-c2cccnc2)nc2ccc(Cl)cn12	92%
CCS(=O)(=O)c1oc(-c2ccc(F)cc2)nc1S(=O)(=O)c1ccccc1	-5% (active)
COc1cc(C(=O)NCCSc2c(-c3ccccc3)[nH]c3ccccc23)cc(OC)c1OC	68%
CCOc1ccccc1N(CC(=O)N1CCc2ccccc2C1)S(=O)(=O)c1ccccc1	37% (active)
Cc1ccc(OCCSc2nc(-c3ccccc3C)nc3cc(=O)[nH]n23)cc1Cl	106%

SMILES	survival
COc1ccc(C2=C(N3CCN(c4cc(C)ccc4C)CC3)c3ccccc3C2=O)cc1	28% (active)
COc1cccc(NC(=O)c2cnc(SCC(=O)N3CCOCC3)n(C)c2=O)c1	120%
Cc1ccc(NC(=O)Cn2nc3c(cc2=O)CCCC3)cc1Cl	93%
CCC(=O)N1CCc2cc(S(=O)(=O)NC(CC(C)C)C(=O)Nc3ccc(CC)cc3)ccc21 (stereo not drawn)	60% (active)
Cc1ccc(-c2cc(C(F)(F)F)c(C#N)c(SCC(=O)O)n2)cc1	66%
Cc1ccc(C)c(OCCn2cc(C(=O)c3ccco3)c3ccccc32)c1	104%
COc1ccc(OC)c(CNC(=O)CCc2c(C)nc3c(c2C)c(=O)n(C)c(=O)n3C)c1	89%
Cc1ccc2nc(-c3ccc(Cl)c(NC(=O)c4ccc(Br)o4)c3)oc2c1	48%
COc1ccc(Cl)cc1S(=O)(=O)Nc1cccc(-c2ccc(N3CCOCC3)nn2)c1	97%
Cc1ccc(N2CCN(S(=O)(=O)c3nnc(NC(=O)c4ccc(C(C)C)cc4)s3)CC2)cc1	42% (active)
Cc1ccc(-c2nc3ncccc3o2)cc1NC(=O)c1ccc(-c2ccc(Cl)cc2)o1	35% (active)
CC1CCCCN1CCCNC(=O)Cn1ncc2c([nH]c3ccccc32)c1=O (stereo not drawn)	124%
Cc1ccc(NC(=O)c2sc3nc(-c4ccncc4)ccc3c2N)cc1	131%
Cc1ccc(Cl)cc1N1CCN(C(=O)C(C)n2ncn3cccc3c2=O)CC1 (stereo not drawn)	66%
COc1ccc(-n2nc(C(=O)NCCc3ccc(OC)c(OC)c3)c3c4ccccc4n(C)c3c2=O)cc1Cl	95%
Cc1ccc(-c2onc(C)c2C)cc1S(=O)(=O)Nc1ccc(Cl)cn1	97%
CN(C)c1ccc(CNC(=O)c2ccc3nc(CCc4ccccc4)oc3c2)cc1	93%
CCOc1ccc(S(=O)(=O)NC(=O)N(CC)Cc2cc3ccccc3o2)cc1	76%
O=C(c1ccc2c(c1)OCO2)c1cn(Cc2ccc(F)cc2)c2ccccc2c1=O	68%
Cc1c(Cl)cccc1Nc1nn2c(=O)c3ccc(C(=O)N(C)Cc4ccccc4)cc3nc2s1	81%
Cc1ccc2[nH]c3c(=O)n(CC(=O)N(C)Cc4ccccc4)ncc3c2c1	-1% (active)
